KCNH2 3.1 block: KCNH2 3.1 (human) potassium channel inhibition; U2OS KCNH2 3.1, thallium flux FluxOr; stronger effect = lower value; activity change, % (tested at about 1.8 µM); 0.95% of 340,000 active;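 active means maximum activity change below -70%; inconclusive means maximum activity change from -70% to -50%; inactive means maximum activity change above -50%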;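 further: thallium influx rate constant from kinetic fluorescence after stimulation buffer; on the % scale 0 is the no-effect control and ±100 the full control effect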
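Channel expression came from 3.1 mutant virus (1.77 x 10^8 /mL) applied to suspended U2OS cells for 4 h. Flux was tracked with FluxOr dye plus Red40 quencher, and kinetic rate constants normalized to controls.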
hERG WT inh: inhibitors of human wildtype KCNH2 potassium channel; Q12809; U2OS, BacMam KCNH2, thallium flux FluxOr; stronger effect = lower value; activity change, % at 1.84 µM; 0.37% of 340,000 active;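 active means maximum activity change below -70%; inconclusive means maximum activity change between -70% and -50%; inactive means maximum activity change above -50%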; further: on the % scale 0 is the no-effect control and ±100 the full control effect
Target sequence (Q12809 whole entry, looked up): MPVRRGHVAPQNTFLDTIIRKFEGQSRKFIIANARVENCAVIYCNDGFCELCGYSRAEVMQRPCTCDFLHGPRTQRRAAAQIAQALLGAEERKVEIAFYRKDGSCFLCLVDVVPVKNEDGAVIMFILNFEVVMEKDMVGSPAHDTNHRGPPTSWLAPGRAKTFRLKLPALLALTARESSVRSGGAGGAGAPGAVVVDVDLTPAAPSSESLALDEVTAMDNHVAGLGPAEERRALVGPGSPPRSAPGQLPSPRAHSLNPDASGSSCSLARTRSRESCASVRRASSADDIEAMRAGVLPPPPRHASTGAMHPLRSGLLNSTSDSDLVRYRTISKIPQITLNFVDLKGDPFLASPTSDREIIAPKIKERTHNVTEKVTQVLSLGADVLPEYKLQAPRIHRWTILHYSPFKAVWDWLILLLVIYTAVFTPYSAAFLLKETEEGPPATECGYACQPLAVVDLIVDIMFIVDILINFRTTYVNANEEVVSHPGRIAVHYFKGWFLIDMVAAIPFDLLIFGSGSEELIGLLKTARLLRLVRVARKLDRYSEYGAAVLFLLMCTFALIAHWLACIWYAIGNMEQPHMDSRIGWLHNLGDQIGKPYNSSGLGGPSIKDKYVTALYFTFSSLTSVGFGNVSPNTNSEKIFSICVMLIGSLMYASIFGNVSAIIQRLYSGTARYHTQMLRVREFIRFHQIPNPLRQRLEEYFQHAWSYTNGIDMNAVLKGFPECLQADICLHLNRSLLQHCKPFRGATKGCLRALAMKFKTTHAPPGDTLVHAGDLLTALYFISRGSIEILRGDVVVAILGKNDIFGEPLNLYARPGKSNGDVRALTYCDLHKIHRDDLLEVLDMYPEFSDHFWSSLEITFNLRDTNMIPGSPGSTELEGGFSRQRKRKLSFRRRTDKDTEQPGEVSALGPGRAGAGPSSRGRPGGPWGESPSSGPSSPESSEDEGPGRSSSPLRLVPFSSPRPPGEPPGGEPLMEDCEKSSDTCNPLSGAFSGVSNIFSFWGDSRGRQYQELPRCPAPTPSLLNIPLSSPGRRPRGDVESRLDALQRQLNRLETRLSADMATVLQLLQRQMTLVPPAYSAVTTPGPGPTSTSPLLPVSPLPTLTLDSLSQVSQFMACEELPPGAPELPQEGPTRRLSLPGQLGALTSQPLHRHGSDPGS
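U2OS cells transduced with wild-type KCNH2 virus are loaded with FluxOr dye for 45 min, and thallium flux is measured in kinetic reads before and after stimulation buffer. Rate constants are normalized to DMSO controls.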
SW480 rereplic: induces DNA re-replication in SW480 colon adenocarcinoma cells. SW480 DNA re-replication, Hoechst DNA content imaging, 48 h. Potency, µM (titrated, usually from 46.1 µM), for the others: at the highest dose re-replication activation, most hits filed as activators. 1.8% of 340,000 active. AID 624297; further: potency means the concentration at half of the fitted maximal effect; % of control where 0% means no effect; nearly all actives have a fitted effect of over 55% in size
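Image-based DNA-content assay: after two days of treatment, nuclei were labelled with the DNA dye Hoechst and imaged, and hits were compounds raising the count of nuclei showing high fluorescence intensity.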
MCF10A rerep: inducers of DNA re-replication in MCF 10A breast cells | MCF 10A DNA re-replication, Hoechst nuclear intensity, 48 h | Potency, µM (highest dose often 46.1 µM), without a hit: at the top dose activity, positive = re-replication, usual class: activators | 2.9% of 350,000 active | AID 624296; further: potency means the concentration at half of the fitted maximal effect; % of control where 0% means no effect; nearly all actives have a fitted effect of over 50% in size
KB-3-1 cytotox: kills parental KB-3-1 adenocarcinoma cells; KB-3-1 viability, CellTiter-Glo ATP luminescence, 72 h; Potency, µM (highest dose often 46.1 µM), usual class: cytotoxic; 1.4% of 400,000 active; further: potency means the concentration at half of the fitted maximal effect; on the % scale 0 is the no-effect control and ±100 the full control effect; nearly all actives have a fitted effect of over 60% in size
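72 h, 37 °C compound treatment of KB-3-1 parental cells; CellTiter-Glo added, 10 min, luminescence read. Data corrected against DMSO-only plates and normalized before curve fitting.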
KB-V1 cytotox: kills drug-selected multidrug resistant KB-V1 cells; KB-V1 MDR cells viability, CellTiter-Glo, 72 h; Potency, µM (series often up to 46.1 µM), actives largely listed as cytotoxic; 3.4% of 400,000 active; AID 1347076; further: potency means the concentration at half of the fitted maximal effect; on the % scale 0 is the no-effect control and ±100 the full control effect; nearly all actives have a fitted effect of over 60% in size
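Cells of the MDR subline KB-V1 are plated, dosed with compound at multiple concentrations, and incubated 72 h at 37 degrees C; CellTiter-Glo is then added and luminescence read after 10 min.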
* hit, by the source's call; i = inactive; ? = inconclusive; / = no result shown; ! = repeats disagree; [ ] = remark or other dose. Hits are enriched below; roughly 7.6% of the tested compounds scored in any of these assays. Unless noted, the call rests on the fitted dose curve; in most records, active means well fitted curve in the direction sought with a large enough effect; inconclusive means small, poorly fitted or top-dose-only effect, or another doubt; inactive means no such curve, though single readings can be large; an effect the other way counts as inactive or inconclusive.

SMILES | KCNH2 3.1 block | hERG WT inh | SW480 rereplic | MCF10A rerep | KB-3-1 cytotox | KB-V1 cytotox
O=C(COC(=O)c1cc([N+](=O)[O-])ccc1N1CCOCC1)Nc1ccc(Cl)cn1 | -18 | 3 | ? | ? | ? | 13µM*
COc1ccc(NS(=O)(=O)c2cc(C(=O)N3CCN(C/C=C/c4ccccc4)CC3)ccc2C)cc1 | 2 | 0 | -1% | 11% | 18µM* | 5.8µM*
Cc1ccc(-c2ccc(/C=N\NC(=O)c3cc4c(ccc5ccccc54)o3)o2)cc1[N+](=O)[O-] | -19 | -2 | 12% | 7.3µM* | ? | ?
COC(=O)c1ccc(CN2C(=O)NC(Cc3c[nH]c4ccccc34)C2=O)cc1 (stereo unspecified) | -5 | 2 | -3% | 0% | i | 18µM*
COc1ccc(NC(=O)CSc2nc3nc(C)c(Cc4ccccc4)c(C)n3n2)cc1OC | / | / | / | / | i | i
Nc1ccc2nc(SCc3ccccc3F)sc2c1 | -7 | -2 | 5% | 21µM* | i | i
C=Cc1ccc(Cn2c(C)c(C(=O)NCc3cccc(C)c3)sc2=O)cc1 | / | / | / | / | i | ?
COc1ccc(CCNCc2c(C(=O)O)c(C)n(Cc3ccccc3C)c2C)c(OC)c1 | / | / | / | / | i | ?
COCCN1CCn2c(nc3cc(NC(=O)NC4CCCCC4)ccc32)C1 | -3 | 3 | 3% | 9% | i | ?
COc1ccc(OC)c(Nc2nc3ccc(C)cc3n3cnnc23)c1 | 5 | 2 | 8% | 18µM* | i | i
CCCCNc1c(-c2cccc(-c3cc(C(C)=O)cs3)c2)nc2ccc(C)cn12 | ? | 28 | ? | ? | ? | 21µM*
N#CC(c1ccccc1)N(CCCCl)C(=O)c1ccccc1 (stereo unspecified) | 31 | / | 15µM* | ? | i | i
O=C(Nc1cccc(S(=O)(=O)Nc2ccc(Cl)cc2)c1)c1ccc(Cl)nc1 | 4 | 0 | -5% | 5% | ? | i
COc1ccc(/C(O)=C(\C#N)c2nc3ccccc3n2C)cc1OC | 4 | -2 | -12% | 19% | i | 5.8µM*
CC1=NNC(=O)/C1=C\c1cn(-c2ccccc2)nc1-c1cccs1 | 0 | / | 4.1µM* | 2.6µM* | i | i
C[C@H]1CCC/C=C/[C@@H]2C[C@H](O)C[C@H]2[C@H](O)[C@H](S(=O)c2ccc(O)cc2)CC(=O)O1 (stereo partly specified) | 3 | -12 | ? | 21% | 0.0092µM* | ?
CCOC(=O)c1c(-c2ccc(OC)cc2)csc1/N=C/N(C)C | -13 | 2 | -4% | 9% | ? | 23µM*
CC1=CC(C)(C)Nc2ccc(OS(=O)(=O)c3ccc(C)cc3)cc21 | -6 | -15 | -6% | ? | i | 15µM*
CCOC(=O)c1c(C)[nH]c(C)c1S(=O)(=O)N1CCCC(C(=O)N2CCN(c3cccc(Cl)c3)CC2)C1 (stereo unspecified) | / | / | / | / | ? | i
C=CCn1c(=NC(=O)c2ccc(S(=O)(=O)N3CCCc4ccccc43)cc2)sc2cc(S(N)(=O)=O)ccc21 | 7 | -8 | 4% | 28% | i | i
CC[N+](C)(C)c1ccc(/C=C/c2ccc3ccccc3n2)cc1 | / | / | / | / | 2.9µM* | i
O=C(CCNc1n[nH]c(=O)[nH]c1=O)N/N=C/c1ccc(C(F)(F)F)cc1 | -46 | 11 | -16% | -3% | i | i
CC(=O)Nc1ccc(NC(=O)c2cc([N+](=O)[O-])cc([N+](=O)[O-])c2)cc1 | -6 | 3 | 0% | -11% | i | i
O=[N+]([O-])c1ccc(N2CCN(C(=S)NCc3ccc(Cl)cc3)CC2)cc1 | -93* | -26 | ? | -4% | i | i
COC(=O)Cc1ccc(NC(=S)Nc2cccc(C)n2)cc1 | -2 | -1 | -8% | -7% | ? | 21µM*
SMILES | KCNH2 3.1 block | hERG WT inh | SW480 rereplic | MCF10A rerep | KB-3-1 cytotox | KB-V1 cytotox
COc1ccc(C(C)=O)cc1Cn1c(C)c(C(=O)NCc2ccc(C(C)C)cc2)sc1=O | / | / | / | / | i | ?
O=C(c1ccco1)N1CCN(C(=O)C2CC(=O)N(c3ccc(Cl)cc3)C2)CC1 (stereo unspecified) | -95* | -12 | -18% | -21% | i | i
COc1cc(C(=O)NCCOc2ccccc2C)cc(OC)c1OC | 0 | -3 | -14% | 2% | i | i
COc1ccc(NC(=O)/C(C#N)=C\C=C\c2ccco2)cc1 | 3 | 1 | / | 12µM* | 7.3µM* | 10µM*
Cc1ncc(C(=O)O)c(C(=O)O)c1N | -3 | 12 | -1% | ? | i | i
CC(C)(CN1CCCCC1)NS(=O)(=O)c1ccc(Cl)cc1 | -4 | 8 | 3% | 11% | i | i
O=C(N/N=C/c1cccc(O)c1)c1ccc(COc2ccccc2Br)cc1 | -3 | -1 | 9% | 23µM* | i | i
COc1ccc(C2CC(=O)c3cc(-c4nc(-c5cccc([N+](=O)[O-])c5)cs4)c(=O)n(-c4ccc(F)cc4)c3C2)cc1 (stereo unspecified) | / | / | / | / | i | i
O=C(N/N=C/c1ccc([N+](=O)[O-])cc1)c1ccccc1OCc1ccccc1 | 11 | 7 | -5% | 4% | i | i
CC(NC(=O)c1cccnc1)C(=O)O (stereo unspecified) | 7 | / | 1µM* | -9% | i | i
Nc1ccc(Nc2nc3ccccc3[nH]2)cc1 | -25 | -4 | -1% | -3% | i | i
CSCCC(=O)N1CCCC(N2CCN(c3cccc(C(F)(F)F)c3)CC2)C1 (stereo unspecified) | 4 | 22 | 8% | -1% | i | i
Cc1ccccc1-c1nc(CN2CCC(C(=O)NCCc3ccccc3)CC2)c(C)o1 | / | / | / | / | i | i
Clc1ccc(-c2nc3cnccn3c2NC2CCCC2)cc1 | -2 | 0 | 23µM* | 21µM* | ? | 6.5µM*
CCCCn1c(NC(=S)Nc2ccccc2)nc2ccccc21 | -19 | -12 | 16µM* | ? | ? | ?
Cc1ccc2nc(C)c(C(=O)NN=C3CCN(C)CC3)n2c1 | 6 | -8 | 21µM* | ? | i | i
CCOC(=O)N1CCN(c2c(-c3ccccc3)c3cc(Cl)ccc3[nH]c2=O)CC1 | -18 | -1 | -4% | -3% | ? | 9.2µM*
CCOc1ccccc1N1CCN(CC(O)COCc2cccs2)CC1 (stereo unspecified) | -28 | 14 | -4% | -5% | i | i
CN(C)CCNC(=O)/C=C/c1cn(-c2ccccc2)nc1-c1cc2ccccc2oc1=O | 5 | 15 | ? | -6%[9.22 µM] | i | i
O=C(COc1ccc(/C=N/NS(=O)(=O)c2ccccc2)cc1)N1CCOCC1 | 10 | 3 | 10% | 6% | i | i
COC(=O)c1[nH]c2ccccc2c1NC(=O)CN1CCN(C/C=C/c2ccccc2)CC1 | -96* | -94* | 16% | 9% | i | ?
Cc1ccc(/C=N/NC(=O)c2c(C)nc3ccc(Br)cn23)cc1 | 26 | -6 | 1.5µM* | ? | 1.5µM* | 1.3µM*
CC(CCC(C)[n+]1cccc(Br)c1)[n+]1cccc(Br)c1 (stereo unspecified) | / | / | / | / | ? | i
COc1ccc(-c2cc3ccccc3oc2=O)cc1NC(=O)c1ccc([N+](=O)[O-])o1 | 0 | 6 | 9.2µM* | 7.3µM* | ? | ?

Screening data as filed in PubChem.
